Assay [1] in a line: compound effects on lung adenocarcinoma cell viability – A549, calcein-AM fluorescence, 48 h, basal, profiling panel (AID 1162). The following applies: higher = more signal.
Assay [2] can be described thus: compound effects on differentiated 3T3-L1 adipocyte viability – cell-based, 3T3-L1 adipocytes, calcein-AM fluorescence, 48 h, basal, profiling panel (AID 1163). To be noted: 3T3-L1 adipocytes viability, higher = more signal.
Assay [3] in a line: compound effects on hepatocellular carcinoma cell viability – HepG2, calcein-AM fluorescence, 48 h, basal, profiling panel (AID 1164). The following applies: higher = more signal.
The nature of assay [4]: compound effects on multiple myeloma cell viability – MM1S, calcein-AM fluorescence, 48 h, basal, profiling panel (AID 1165).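 Further: viability of MM1S multiple myeloma cells under basal unstimulated conditions.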 The following applies: higher = more signal.
Assay [5] in a line: calcein-AM signal in unstimulated myeloma cells – cell-based, calcein-AM fluorescence, 48 h, PK04 Diversity Set, profiling panel (AID 1166).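 Further: cells grown under basal conditions without added stimulus.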 The following applies: RPMI8226 myeloma viability, higher = more signal.
Assay [6] is described as follows: JC-1 mitochondrial signal, unstimulated HepG2 cells – cell-based, JC-1 fluorescence, 24 h, 100 nL compound, profiling panel (AID 1167). To be noted: HepG2 mitochondrial potential, higher = more signal.
A short description of assay [7]: JC-1 mitochondrial signal, unstimulated adipocytes – cell-based, JC-1 fluorescence, 3T3-L1 adipocytes, 24 h, 100 nL compound, profiling panel (AID 1168). The following applies: JC-1 mitochondrial fluorescence, higher = more signal, called active from +8 up or from −8 down.
Assay [8] is described as follows: JC-1 mitochondrial signal, unstimulated myeloma cells – cell-based, JC-1 fluorescence, RPMI8226, 24 h, 100 nL compound, profiling panel (AID 1169). To be noted: JC-1 mitochondrial potential fluorescence, higher = more signal.
Assay [9] in a line: JC-1 mitochondrial signal, unstimulated MM1S myeloma – cell-based, JC-1 fluorescence, 24 h, 100 nL compound, profiling panel (AID 1170). To be noted: MM1S mitochondrial potential, higher = more signal.
The nature of assay [10]: resazurin metabolic signal in A549 cells – cell-based, resazurin fluorescence, 24 h, PK04 Diversity Set, profiling panel (AID 1171). To be noted: A549 viability, higher = more signal, called active from +8 up or from −8 down.

Structures are written as SMILES. Activity calls are given as the source filed them.
Further: test concentration not given here.

With `O=C1c2ccccc2C(=O)C2CC([C@H]3Oc4ccccc4S(=O)(=O)N4CCC[C@@H]34)=CCC12` (stereo not given in full), the z-score in assay [1] was 0.242; in assay [2] it was 0.703; in assay [3] it was 1.13; in assay [4], -2.53; in assay [5], -0.0759; in assay [6], 0.786. For the same compound, the z-score in [7] was 0.0775 (inactive); in [8], -0.667; in [9] it was -0.852; in assay [10], 0.178 (inactive).

Take `CCOC(=O)C[C@H]1[C@H](OC(=O)Cc2ccc3c(c2)OCO3)[C@@H](NC(=O)c2ccccc2)c2cc(OCCCO)ccc2N1C(=O)c1ccccc1`: the z-score in [1] was -0.11; in assay [2], 0.232; in [3] it was 1.52; in assay [4], -0.266; in [5], 0.503; in [6], 0.614. Also, the z-score in [7] was 0.746 (inactive); in assay [8] it was 0.684; in [9], -0.96; in [10], 0.323 (inactive).

`COCCCNC(=O)[C@@H]1c2ccccc2C(=O)N(c2ccc(C)cn2)[C@H]1c1ccc(CO)cc1`: the z-score in assay [1] is 0.212; in assay [2], 1.23; in assay [3], -0.357; in assay [4], -1.04; in assay [5] it was -0.57; in assay [6], -0.569. The z-score in [7] is -0.916 (inactive); in [8], 0.83; in [9], 0.484; in assay [10], -0.708 (inactive).

Regarding `C=CCC(OC(C)=O)[C@@H]1[C@@H](N(Cc2cccc3ccccc23)C(=O)c2ccc(C)cc2)c2cc(OCCCO)ccc2N1C(=O)c1ccc2ccccc2c1` (stereo not given in full), the z-score in assay [1] was 0.93; in assay [2], 1.08; in assay [3] it was 2.15; in assay [4], 0.577; in assay [5], 0.12; in assay [6], 2.37. Besides, the z-score in [7] is 0.658 (inactive); in [8], 0.102; in assay [9], -0.796; in assay [10] it was 0.912 (inactive).

Turning to `CCN(CC)c1ccc(N2CC=CC34O[C@@H]5/C=C\CCCOC(=O)C5[C@H]3C(=O)N(CCCCCCO)[C@@H]4C2=O)cc1` (stereo not given in full), the z-score in assay [1] is 0.626; in assay [2], 0.554; in assay [3] it was 1.24; in [4], 0.0885; in assay [5] it was 0.0026; in assay [6] it was 1.09. Further, the z-score in assay [7] was 0.587 (inactive); in assay [8], -0.25; in [9], 0.0342; in [10], 0.0444 (inactive).

In the case of `COC(=O)[C@@]1(Cc2ccc(OC)cc2)[C@H]2c3cc(C(=O)N4CCCC4)n(CCF)c3C[C@H]2CN1C(=O)c1ccccc1`, the z-score in [1] was -1.41; in [2], 1.71; in assay [3] it was -0.336; in assay [4], 0.0026; in assay [5], -1.05; in assay [6], 3.33. The z-score was -1.65 (inactive) in assay [7], -0.178 in assay [8], -0.0401 in assay [9] and -1.55 (inactive) in assay [10].

As to `COc1ccccc1CN1C(=O)c2ccccc2[C@](Cc2ccccc2I)(C(=O)NCCN2CCOCC2)[C@@H]1c1ccc(CO)cc1`, the z-score in assay [1] was 0.0739; in assay [2] it was 0.937; in [3] it was 1.26; in assay [4], -1.17; in assay [5], -2.74; in [6], 2.25. In addition, the z-score is 0.833 (inactive) in [7], -0.673 in [8], -0.454 in [9] and -1.83 (inactive) in [10].

Turning to `CCOC(=O)C1=CC[C@@H](c2ccccc2)N(S(=O)(=O)c2ccc(C)cc2)[C@H]1C=C(C)C`, the z-score in [1] was -1.36; in [2], -1.2; in assay [3], -1.01; in assay [4], -1.33; in assay [5] it was -0.89; in assay [6] it was 4.57. Also, the z-score in assay [7] was -0.638 (inactive); in assay [8] it was -1.01; in assay [9], -1.79; in assay [10], 1.26 (inactive).

Turning to `[N-]=[N+]=NCc1ccccc1C[C@]1(C(=O)NCCN2CCOCC2)COC(c2ccc(OCCCO)cc2)=N1`, the z-score is 1.18 in assay [1]; -0.487 in assay [2]; 0.652 in assay [3]; 0.689 in assay [4]; -0.699 in [5]; 2.24 in [6]. The z-score was 0.498 (inactive) in assay [7], -0.218 in assay [8], -1.05 in assay [9] and 0.169 (inactive) in [10].

On to `COC(=O)[C@@]1(Cc2ccccc2)[C@H]2c3cc(C(=O)N(C)C)n(Cc4ccccn4)c3C[C@H]2CN1C(=O)c1ccccc1`, for which the z-score is -1.43 in assay [1]; -0.125 in assay [2]; -0.468 in assay [3]; -1 in [4]; -1.71 in [5]; 0.428 in assay [6]. Besides, the z-score is -0.698 (inactive) in assay [7], 0.00235 in assay [8], -0.135 in assay [9] and -0.712 (inactive) in [10].

Consider `COCCOC(=O)N1C(=O)[C@@]2(c3cc(C#CCNC(N)=O)ccc31)[C@H](C(=O)N1CCCCCCC1)[C@H]1C(=O)O[C@H](c3ccccc3)[C@H](c3ccccc3)N1[C@@H]2c1ccc(OCCO)cc1`, for which the z-score in assay [1] was 0.626; in assay [2], 0.636; in assay [3] it was 1.46; in [4], 0.246; in [5], 1.01; in [6] it was -1.47. The z-score in assay [7] was -2.15 (inactive); in assay [8], -0.764; in assay [9], -1.75; in assay [10] it was -0.619 (inactive).

`C=CCNC(=O)[C@@H]1[C@H]2C(=O)O[C@H](c3ccccc3)[C@H](c3ccccc3)N2[C@H](c2ccc(O)cc2)[C@@]12C(=O)Nc1ccc(C#CCCO)cc12`: the z-score in assay [1] was 0.47; in [2], 0.79; in assay [3] it was -0.168; in assay [4], -0.21; in assay [5], -0.719; in assay [6], -0.931. Besides, the z-score in assay [7] is -0.296 (inactive); in assay [8] it was -0.456; in [9], -0.388; in assay [10] it was 1.01 (inactive).

Consider `CCC[C@@H]1C[C@@]1(CCC)[C@@H](NC(=O)c1cccs1)c1ccc(Cl)cc1`, for which the z-score is -0.162 in [1]; -0.608 in assay [2]; -0.892 in assay [3]; -2.77 in [4]; -4.78 in assay [5]; -0.52 in assay [6]. Further, the z-score in assay [7] was 0.028 (inactive); in [8], -0.000314; in [9] it was -0.386; in assay [10] it was 4.94 (inactive).

As to `COC(=O)[C@@]1(Cc2ccccc2)[C@H]2c3cc(C(=O)N4CCCC4)n(Cc4ccccc4)c3C[C@H]2CN1C(=O)c1ccccc1`, the z-score in [1] is -1.39; in assay [2], 0.988; in assay [3] it was -0.0065; in assay [4], -2.96; in assay [5], -4.64; in assay [6], 0.106. Also, the z-score is -1.74 (inactive) in assay [7], -0.737 in assay [8], -0.777 in assay [9] and -3.12 (inactive) in assay [10].

Regarding `COCCOC(=O)N1C(=O)[C@@]2(c3cc(C#CCNC(N)=O)ccc31)[C@H](c1ccc(OCCO)cc1)N1[C@H](c3ccccc3)[C@H](c3ccccc3)OC(=O)[C@H]1[C@@H]2C(=O)N1CCN(c2ncccn2)CC1`, the z-score is -0.142 in assay [1]; 0.169 in assay [2]; -0.123 in [3]; -0.216 in assay [4]; 0.191 in assay [5]; -1.76 in assay [6]. The z-score in [7] was 1 (inactive); in assay [8], 0.118; in [9] it was -0.572; in [10] it was 1.28 (inactive).

Consider `O=C1N(Cc2ccccc2)c2ccccc2[C@H]2OC(c3ccc(OCCCO)cc3)=N[C@@]12CCS(=O)(=O)c1ccccc1`, for which the z-score was -0.737 in assay [1]; 0.899 in assay [2]; -0.117 in assay [3]; -0.641 in assay [4]; -1.43 in [5]; 0.291 in [6]. Also, the z-score in assay [7] was 0.605 (inactive); in assay [8] it was -0.497; in assay [9], -0.0454; in [10], -0.725 (inactive).

The record behind these values is PubChem BioAssay.
